Measured values taken from PubChem BioAssay (EPA / NIEHS).
Active and inactive are the calls of the source. The calls were made as follows, unless noted: active = hit-call score of the fitted dose curve at least 0.9, where 1 is the maximum; inconclusive = response in the unintended direction; inactive = score below 0.9.

Test: CPHEA_Stoker_NIS_Cytotoxicity: Cytotoxicity Assessment for CPHEA's Radioactive Iodide Uptake (RAIU) Assay for Sodium/Iodide Symporter (NIS) Inhibition, Stoker and Laws Labs (AID 2283897);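 as to AC50: active means loss of ATP signal versus DMSO meaning cytotoxicity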
Conditions: not given
Outline: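 hNIS-HEK293T-EPA human kidney cells were exposed for 2 hours at room temperature to test chemicals (0.001–100uM, 0.5% final DMSO) in HEPES-buffered HBSS, pH 7.4. Viability was read as ATP content by luciferase bioluminescence, loss of signal versus DMSO.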

| Structure (SMILES) | outcome | AC50 |
| --- | --- | --- |
| CO/N=C(/C(=O)OC)c1ccccc1COc1ccccc1C | inactive |  |
| ClC1=C(Cl)C2(Cl)C3C(Cl)C(Cl)CC3C1(Cl)C2(Cl)Cl (configuration not stated) |  | 9.92 µM (active) |
| O=[N+]([O-])c1ccc(Cl)c(Cl)c1 | inactive |  |
| CCCCc1ccc(O)cc1 | inactive |  |
| CC(C)(C)N(NC(=O)c1ccc(Cl)cc1)C(=O)c1ccccc1 | inactive |  |
| O=S1(=O)OCC2C(CO1)C1(Cl)C(Cl)=C(Cl)C2(Cl)C1(Cl)Cl (configuration not stated) | inactive |  |
| c1ccc2c(c1)sc1ccccc12 | inactive |  |
| O=c1ssc(Cl)c1Cl |  | 80.9 µM (active) |
| CCOP(=S)(OCC)SCSCC | inactive |  |
| CCOP(=S)(Oc1ccc([N+](=O)[O-])cc1)c1ccccc1 (configuration not stated) | inactive |  |
| CCC(C)(C)c1ccc(O)cc1 | inactive |  |
| O=NN1CCCC1 | inactive |  |
| CCCCC(CC)COP(=O)(Oc1ccccc1)Oc1ccccc1 (configuration not stated) | inactive |  |

Test: CEETOX_H295R_11DCORT_noMTC: CeeTox H295R High-throughput Steroidogenesis Assay for 11-Deoxycortisol (11DCORT), maximum tolerated concentration (MTC) filtered results only (AID 2283911; active = hit-call score of the fitted dose curve at least 0.9, where 1 is the maximum; inactive = score below 0.9)
Conditions: actives raise or lower the signal
Outline: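 Readout is 11-deoxycortisol in culture medium by reverse-phase HPLC with MS/MS, after 48 h chemical treatment of forskolin-primed H295R cells. Values are relative to DMSO and unfiltered for cytotoxicity.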

| Structure (SMILES) | AC50 | outcome |
| --- | --- | --- |
| CCOc1ccc(C(C)(C)COCc2cccc(Oc3ccccc3)c2)cc1 | 13.1 µM (active) |  |
| CCOP(=S)(OCC)SCS(=O)(=O)CC | 39.2 µM (active) |  |
| CCOC(=O)c1ccccc1N |  | inactive |
| CCOC(=O)c1ccccc1C(=O)OCC |  | inactive |
